Sampled rows, rich in hits. Any-hit rate of the full collection: about 3.5%.
MITF primary: MITF inhibitors, primary screen, biochemical, AlphaScreen, human; Microphthalmia-associated transcription factor (Homo sapiens), O75030; AlphaScreen MITF homodimerization, bead proximity signal; inhibition, % at 2.6 µM; 650,000 tested, 0.91% active; AID 1259374, 2018; in the data active means inhibition above about 50%;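 further: 0% = vehicle wells with protein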
GPR151 activ: activators of human GPR151, primary screen, cell-based, PathHunter beta-arrestin, luminescence; G-protein coupled receptor 151 (Homo sapiens), Q8TDV0; PathHunter beta-arrestin GPR151 cells; activation, % at 11.2 µM; 650,000 tested, 1% active; AID 1508602, 2020; in the data active means activation above about 4.9%;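 further: 0% = median of compound wells and 100% = cells with positive control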
TEAD-YAP block: TEAD-YAP interaction inhibition, primary screen, TEAD-YAP interaction inhibitor project, luminescence, HEK-TIYL cells; TEAD-Gal4/YAP UAS-luciferase luminescence; inhibition, % at 9.12 µM; 640,000 tested, 1.4% active; in the data active means inhibition above about 32%;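 further: 0% = median of test compound wells and 100% = reference inhibitor wells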
FBW7 activator: FBW7 E3 ligase activators, primary screen, biochemical, AlphaScreen, human; normalized activity (activation), % at 26.1 µM; AID 1259310, 2017; AlphaScreen FBW7–phospho-cyclin E peptide binding, activator screen; 650,000 tested, 0.13% active; F-box/WD repeat-containing protein 7 (Homo sapiens), Q969H0; in the data active means normalized activity above about 1.9%;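 further: purified mutant Fbw7 with reduced substrate affinity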
An asterisk follows results filed as active.

SMILES	MITF primary	GPR151 activ	TEAD-YAP block	FBW7 activator
Cc1cc(-c2nc(Nc3ccc(-n4cnc(N5CCOCC5)n4)cc3)ncc2Cl)no1	11	1	39*	-1
O=C(N/N=C/c1ccco1)c1cc(Cl)ccc1O	2	-1	-16	0
O=C(NC1CCCCC1)N1CCC(c2nc3c(nnn3Cc3ccccc3)c(=O)[nH]2)CC1	10	2	44*	0
O=C(Nc1nnc(-c2ccc(F)cc2)o1)c1cccc(C(F)(F)F)c1	-8	1	69*	0
CCOC(=O)C1CCN(C(=O)c2cccc(NS(=O)(=O)c3ccc(Cl)cc3)c2)CC1	-1	-1	-1	0
CC(C)(C)n1nnnc1C(c1ccccc1)N1CCc2ccccc2C1 (configuration not stated)	-7	0	2	0
CCOC(=O)C(C)Sc1nnc(NC(=O)CCCl)s1 (configuration not stated)	21	1	0	3.4*
Cc1ccc(-c2nc(N(C)CCO)nc3ccccc23)cc1	-12	0	1	1
COc1ccc2c(c1)O/C(=C\c1ccc(OC(C)=O)c(OC)c1)C2=O	-11	3	43*	0
Oc1c(C(Nc2nccs2)c2ccco2)ccc2cccnc12 (configuration not stated)	20	1	6	0
CCCCN(C)c1nnc(NC(=O)Nc2ccccc2OC)s1	1	1	-14	0
COc1cc(/C=N/NC(=O)Cc2ccc(C(F)(F)F)cc2[N+](=O)[O-])ccc1O	6	-1	13	0
COc1ccc2c(C)nc(Nc3nc(C)cc(=O)[nH]3)nc2c1	0	0	39*	0
CCOc1ccc(N2C(=O)NC(=O)/C(=C\c3ccc(O)c(OC)c3)C2=O)cc1	14	1	3	0
O=C(CCc1ccccc1)Nc1ccc2c3c(cccc13)C(=O)NC2=O	6	4	9	0
CCC/C=N/NC(=O)COc1ccc(Cl)cc1C	16	1	3	0
NC(=O)c1oc2ccccc2c1NC(=O)c1cc2c(ccc3ccccc32)oc1=O	2	1	-9	0
O=[N+]([O-])c1ccc(Sc2nnnn2-c2ccccc2)c(Cl)c1	21	0	34*	0
Cc1ccc2nc(-c3ccc(NC(=O)CSc4nncn4C)cc3)sc2c1	-2	0	-7	1
CCc1cc(C(=O)NCCN2Cc3ccccc3OC(c3ccsc3)C2)no1 (configuration not stated)	-14	1	-3	0
N#Cc1c(NC(=O)c2cc(Cl)ccc2[N+](=O)[O-])sc2c1CCC2	10	3	37*	0
COc1ccc(C2=N/C(=C\c3ccc([N+](=O)[O-])cc3)C(=O)O2)cc1[N+](=O)[O-]	22	-2	1	0
O=C(CSc1nnc(-c2ccccc2)n1-n1cccc1)Nc1nccs1	3	0	38*	0
Cc1ccc(-c2csc(NC(=O)c3ccccc3C(=O)O)n2)cc1	7	0	-6	0
CCOC(=O)CSC1=C(C#N)C(c2ccc(Cl)cc2)CC(=O)N1 (configuration not stated)	-1	-1	-13	0
SMILES	MITF primary	GPR151 activ	TEAD-YAP block	FBW7 activator
CC(C)(C)c1ccc(/C=C2\SC(N3CCOCC3)=NC2=O)cc1	-4	0	0	0
O=C(c1cccc(N2CCCC2=O)c1)N1CCN(c2cccc(Cl)c2)CC1	1	0	44*	0
COc1ccc(CCNc2nc(Nc3cccnc3)nc3nc[nH]c23)cc1	14	-1	41*	0
CCOc1ccccc1NC(=O)c1cnc(N2CCN(c3ccccn3)CC2)c2ccccc12	8	1	55*	0
CC(=N/NC(=O)c1ccc(C)cc1)/C(C)=N/O	-1	-2	71*	0
COc1ccc(C(=O)COc2cccc3c(=O)n(C)ccc23)cc1	-3	3	48*	0
CC1CN(CC(=O)NCCCn2nnc3ccccc32)Cc2ccccc2O1 (configuration not stated)	-2	1	0	0
Cc1ncc(CO)c(/C=N/NC(=O)c2ccccc2F)c1O	32	0	-33	-2
CN(C)c1nc2nonc2nc1Nc1cccc(Cl)c1	2	2	75*	0
CC(C)Sc1nnc(NC(=O)c2ccccc2[N+](=O)[O-])s1	-6	0	-7	0
